# Reference: ChEMBL document CHEMBL3988442, “University of Dundee, Small-Polar-MMV Screening Library” (2021)
# For some assays here: Results with a measured potency or affinity are listed apart.
# Legend:
# Parameters in all cases: scale not given: direction of the effect not stated beside the values
# [1] = target: Protein translocase subunit SecA (Escherichia coli (strain K12)) (UniProt P10408); test: Assay to Identify E. coli SecA ATPase Inhibitors; format: functional; conditions: 30 µM
# [2] = target: T1, Ubiquitin-activating enzyme e1, putative (Leishmania donovani (strain BPK282A1)) (UniProt E9BSI1); test: Leishmania donovani Ubiquitin Activating Enzyme (LdE1); format: functional; conditions: 30 µM
# T1 sequence (whole entry): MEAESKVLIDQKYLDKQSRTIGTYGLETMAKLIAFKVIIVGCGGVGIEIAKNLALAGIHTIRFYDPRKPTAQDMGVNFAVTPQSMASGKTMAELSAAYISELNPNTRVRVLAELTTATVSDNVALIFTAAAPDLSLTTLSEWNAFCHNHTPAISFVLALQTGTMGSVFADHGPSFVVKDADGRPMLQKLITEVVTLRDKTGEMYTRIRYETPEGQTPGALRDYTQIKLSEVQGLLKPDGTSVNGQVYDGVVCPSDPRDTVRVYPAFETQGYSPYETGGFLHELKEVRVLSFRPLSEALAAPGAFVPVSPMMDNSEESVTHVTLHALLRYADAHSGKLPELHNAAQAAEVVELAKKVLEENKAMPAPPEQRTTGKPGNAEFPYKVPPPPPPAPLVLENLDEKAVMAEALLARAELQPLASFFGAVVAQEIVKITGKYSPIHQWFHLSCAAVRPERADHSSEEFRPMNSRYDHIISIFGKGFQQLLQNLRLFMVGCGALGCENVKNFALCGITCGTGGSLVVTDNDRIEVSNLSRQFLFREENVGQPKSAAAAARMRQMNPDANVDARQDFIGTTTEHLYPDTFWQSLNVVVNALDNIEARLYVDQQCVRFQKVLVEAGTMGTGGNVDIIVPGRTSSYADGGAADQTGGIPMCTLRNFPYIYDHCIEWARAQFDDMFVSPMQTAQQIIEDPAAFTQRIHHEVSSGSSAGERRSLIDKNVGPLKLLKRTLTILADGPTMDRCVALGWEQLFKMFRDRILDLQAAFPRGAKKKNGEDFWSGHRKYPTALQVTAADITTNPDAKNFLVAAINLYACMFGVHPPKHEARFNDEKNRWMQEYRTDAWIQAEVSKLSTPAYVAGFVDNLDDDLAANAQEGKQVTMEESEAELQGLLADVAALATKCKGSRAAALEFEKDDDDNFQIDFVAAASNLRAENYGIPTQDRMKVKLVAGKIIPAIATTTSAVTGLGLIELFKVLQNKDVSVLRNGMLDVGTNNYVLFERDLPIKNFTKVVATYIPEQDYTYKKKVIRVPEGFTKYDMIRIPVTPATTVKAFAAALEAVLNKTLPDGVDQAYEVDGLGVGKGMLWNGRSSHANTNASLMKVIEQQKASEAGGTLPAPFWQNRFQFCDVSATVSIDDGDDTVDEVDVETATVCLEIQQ
# [3] = target: Sialic acid-binding Ig-like lectin 9 (Homo sapiens) (UniProt Q9Y336); test: Hs-Siglec9 ALPHAscreen SOP 20170721; conditions: 10 µM
# Sialic acid-binding Ig-like lectin 9 (Homo sapiens), sequence (Q9Y336 whole entry): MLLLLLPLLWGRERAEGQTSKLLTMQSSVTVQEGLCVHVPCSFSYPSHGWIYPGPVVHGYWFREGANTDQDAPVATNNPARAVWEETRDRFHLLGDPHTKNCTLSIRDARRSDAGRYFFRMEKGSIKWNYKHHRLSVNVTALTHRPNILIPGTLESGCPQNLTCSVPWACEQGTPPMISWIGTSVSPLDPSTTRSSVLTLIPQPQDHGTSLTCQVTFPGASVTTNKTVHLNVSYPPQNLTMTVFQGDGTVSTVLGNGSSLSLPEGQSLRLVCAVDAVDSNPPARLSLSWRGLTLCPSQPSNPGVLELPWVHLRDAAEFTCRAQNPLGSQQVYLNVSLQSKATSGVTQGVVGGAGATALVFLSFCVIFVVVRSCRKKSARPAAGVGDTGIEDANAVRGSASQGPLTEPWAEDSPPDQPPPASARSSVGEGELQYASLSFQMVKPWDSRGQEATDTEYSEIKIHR
# Trypanosoma cruzi = test: Trypanosoma cruzi phosphomannomutase and mannose-1-phosphate guanylyltransferase assay; format: functional; conditions: 10 µM
# [4] = target: T2, Arginase-2, mitochondrial (Homo sapiens) (UniProt P78540); test: in vitro enzyme assay to detect the production of urea directly proportional to the activity of Arginase II; format: functional; conditions: 33.3 µM; note: in the data most compounds retested in dose-response had high values
# T2 sequence (whole entry): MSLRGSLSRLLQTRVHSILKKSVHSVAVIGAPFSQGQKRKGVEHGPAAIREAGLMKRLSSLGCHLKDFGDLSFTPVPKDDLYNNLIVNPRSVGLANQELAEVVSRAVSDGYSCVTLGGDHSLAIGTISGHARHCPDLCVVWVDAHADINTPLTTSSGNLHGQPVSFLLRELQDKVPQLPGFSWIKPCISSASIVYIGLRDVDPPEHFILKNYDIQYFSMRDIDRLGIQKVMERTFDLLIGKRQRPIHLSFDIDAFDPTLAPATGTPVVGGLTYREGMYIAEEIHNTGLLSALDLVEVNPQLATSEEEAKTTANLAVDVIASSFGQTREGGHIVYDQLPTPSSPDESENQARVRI
# [5] = target: T3, Proteasome subunit beta (Trypanosoma cruzi) (UniProt O96673); test: Trypanosoma cruzi proteasome chymotrypsin-like activity (TcProtChymo) assay.; note: in the data most compounds retested in dose-response had high values; format: functional; conditions: 9.37 µM
# T3 sequence (whole entry): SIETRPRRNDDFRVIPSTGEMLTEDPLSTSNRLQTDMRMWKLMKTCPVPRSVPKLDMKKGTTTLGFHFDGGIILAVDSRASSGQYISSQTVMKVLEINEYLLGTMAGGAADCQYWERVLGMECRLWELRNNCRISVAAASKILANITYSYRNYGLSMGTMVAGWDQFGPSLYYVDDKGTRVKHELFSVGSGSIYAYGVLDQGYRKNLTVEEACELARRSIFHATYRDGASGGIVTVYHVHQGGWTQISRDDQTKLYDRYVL
# Homo sapiens = species: Homo sapiens; test: To identify inhibition of the IFN signalling (Jak-Stat) pathway via expression of an eGFP reporter gene under the control of an IFN-stimulated response element (ISRE) containing MxA promoter.; format: functional; conditions: 30 µM
# [6] = target: T4, Tyrosyl-tRNA synthetase, putative (Trypanosoma cruzi (strain CL Brener)) (UniProt Q4DSP6); test: Trypanosoma cruzi tyrosyl tRNA synthetase (TcYRS) _High Tyrosine SOP; format: functional; conditions: 30 µM; note: in the data most compounds retested in dose-response had high values
# T4 sequence (whole entry): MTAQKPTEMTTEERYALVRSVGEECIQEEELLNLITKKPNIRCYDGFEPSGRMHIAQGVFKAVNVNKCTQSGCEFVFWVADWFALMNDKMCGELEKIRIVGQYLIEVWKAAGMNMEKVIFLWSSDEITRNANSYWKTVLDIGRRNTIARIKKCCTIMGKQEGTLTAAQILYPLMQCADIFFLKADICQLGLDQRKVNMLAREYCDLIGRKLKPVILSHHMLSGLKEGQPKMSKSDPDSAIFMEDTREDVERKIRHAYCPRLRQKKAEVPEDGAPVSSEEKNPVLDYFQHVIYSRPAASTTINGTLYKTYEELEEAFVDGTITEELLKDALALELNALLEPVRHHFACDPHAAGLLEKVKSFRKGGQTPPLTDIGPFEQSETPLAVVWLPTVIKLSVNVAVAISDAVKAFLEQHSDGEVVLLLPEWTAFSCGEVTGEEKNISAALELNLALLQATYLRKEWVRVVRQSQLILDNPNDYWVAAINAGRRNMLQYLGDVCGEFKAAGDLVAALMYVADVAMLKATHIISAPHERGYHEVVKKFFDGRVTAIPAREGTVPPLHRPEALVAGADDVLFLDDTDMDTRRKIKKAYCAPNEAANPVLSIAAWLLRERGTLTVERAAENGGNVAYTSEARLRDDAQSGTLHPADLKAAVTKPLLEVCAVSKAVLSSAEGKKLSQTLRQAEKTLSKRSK
# [7] = target: T4, Tyrosyl-tRNA synthetase, putative (Trypanosoma cruzi (strain CL Brener)); test: Trypanosoma cruzi tyrosyl tRNA synthetase (TcYRS) SOP; format: functional; conditions: 30 µM
# [8] = target: Chromo domain-containing protein 1 (Saccharomyces cerevisiae (strain ATCC 204508 / S288c) (Baker's yeast)) (UniProt P32657); test: ScCHD-1 Enzyme Inhibition Assay; format: functional; conditions: 30 µM; note: in the data most compounds retested in dose-response had high values
# Chromo domain-containing protein 1 (Saccharomyces cerevisiae (strain ATCC 204508 / S288c) (Baker's yeast)), sequence (P32657 whole entry, the tested form may be a part): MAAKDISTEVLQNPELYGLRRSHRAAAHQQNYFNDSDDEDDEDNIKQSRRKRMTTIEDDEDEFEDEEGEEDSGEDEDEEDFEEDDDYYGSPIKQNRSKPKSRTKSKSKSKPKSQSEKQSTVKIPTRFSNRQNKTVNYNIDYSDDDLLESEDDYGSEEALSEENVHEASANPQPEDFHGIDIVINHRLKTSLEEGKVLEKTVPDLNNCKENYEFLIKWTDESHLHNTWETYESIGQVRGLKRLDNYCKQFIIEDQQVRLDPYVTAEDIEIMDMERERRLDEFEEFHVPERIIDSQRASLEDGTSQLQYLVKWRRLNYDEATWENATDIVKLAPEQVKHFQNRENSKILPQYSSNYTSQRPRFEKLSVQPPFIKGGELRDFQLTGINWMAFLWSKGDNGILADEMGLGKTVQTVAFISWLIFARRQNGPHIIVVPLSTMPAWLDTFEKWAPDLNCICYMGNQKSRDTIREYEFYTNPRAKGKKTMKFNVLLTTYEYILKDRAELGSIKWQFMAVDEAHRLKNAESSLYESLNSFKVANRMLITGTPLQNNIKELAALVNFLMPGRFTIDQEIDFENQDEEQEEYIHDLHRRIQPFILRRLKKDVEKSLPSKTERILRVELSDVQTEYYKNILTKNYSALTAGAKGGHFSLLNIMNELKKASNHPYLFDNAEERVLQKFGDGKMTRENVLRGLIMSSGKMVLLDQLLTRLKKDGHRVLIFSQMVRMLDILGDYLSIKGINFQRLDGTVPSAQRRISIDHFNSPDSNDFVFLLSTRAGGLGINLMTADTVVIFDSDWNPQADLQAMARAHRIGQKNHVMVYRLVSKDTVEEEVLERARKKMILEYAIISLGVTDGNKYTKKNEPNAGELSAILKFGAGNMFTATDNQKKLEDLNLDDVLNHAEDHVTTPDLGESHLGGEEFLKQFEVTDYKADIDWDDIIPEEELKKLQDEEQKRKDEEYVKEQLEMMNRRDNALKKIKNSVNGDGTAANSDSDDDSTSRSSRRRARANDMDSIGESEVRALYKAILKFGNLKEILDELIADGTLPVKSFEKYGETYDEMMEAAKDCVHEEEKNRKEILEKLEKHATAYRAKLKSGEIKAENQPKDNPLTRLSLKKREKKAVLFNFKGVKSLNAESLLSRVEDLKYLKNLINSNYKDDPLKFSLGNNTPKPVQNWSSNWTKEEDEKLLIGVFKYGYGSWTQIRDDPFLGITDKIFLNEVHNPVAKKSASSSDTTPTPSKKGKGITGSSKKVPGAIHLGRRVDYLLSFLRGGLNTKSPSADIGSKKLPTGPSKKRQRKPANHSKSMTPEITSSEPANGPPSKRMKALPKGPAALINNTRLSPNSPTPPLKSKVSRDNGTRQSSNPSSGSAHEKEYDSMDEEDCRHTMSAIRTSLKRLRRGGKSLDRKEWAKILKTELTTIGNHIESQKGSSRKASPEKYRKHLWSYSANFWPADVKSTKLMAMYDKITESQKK
# Protein translocase subunit SecA (Escherichia coli (strain K12)), sequence (P10408 whole entry): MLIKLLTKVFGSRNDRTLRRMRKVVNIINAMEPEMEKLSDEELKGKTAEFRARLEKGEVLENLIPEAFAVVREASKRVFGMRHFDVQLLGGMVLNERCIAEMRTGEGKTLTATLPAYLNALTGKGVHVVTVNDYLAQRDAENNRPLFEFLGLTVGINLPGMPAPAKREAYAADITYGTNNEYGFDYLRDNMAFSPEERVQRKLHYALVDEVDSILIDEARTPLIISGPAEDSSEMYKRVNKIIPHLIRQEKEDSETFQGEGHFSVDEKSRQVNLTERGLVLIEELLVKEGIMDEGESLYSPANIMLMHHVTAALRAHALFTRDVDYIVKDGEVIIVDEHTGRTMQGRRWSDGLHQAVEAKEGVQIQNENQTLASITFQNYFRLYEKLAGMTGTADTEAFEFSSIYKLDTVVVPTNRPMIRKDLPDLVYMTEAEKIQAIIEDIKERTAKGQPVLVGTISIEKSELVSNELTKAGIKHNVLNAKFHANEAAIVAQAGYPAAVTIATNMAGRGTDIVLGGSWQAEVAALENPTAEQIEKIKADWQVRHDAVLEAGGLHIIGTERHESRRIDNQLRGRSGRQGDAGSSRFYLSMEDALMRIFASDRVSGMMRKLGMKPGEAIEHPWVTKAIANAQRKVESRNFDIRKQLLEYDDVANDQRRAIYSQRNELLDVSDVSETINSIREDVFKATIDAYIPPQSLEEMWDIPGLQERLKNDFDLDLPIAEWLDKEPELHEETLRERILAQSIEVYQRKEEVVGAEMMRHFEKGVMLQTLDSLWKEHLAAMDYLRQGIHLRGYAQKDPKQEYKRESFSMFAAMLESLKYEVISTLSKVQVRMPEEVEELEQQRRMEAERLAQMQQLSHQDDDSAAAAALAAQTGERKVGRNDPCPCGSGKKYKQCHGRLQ
Structure (SMILES),Percent Effect [1] [%],Percent Effect [2] [%],Percent Effect [3] [%],Percent Effect (Trypanosoma cruzi) [%],Percent Effect [4] [%],Percent Effect [5] [%],Percent Effect (Homo sapiens) [%],Percent Effect [6] [%],Percent Effect [7] [%],Percent Effect [8] [%]
Cc1cccn2cc(CC(=O)N3CCCC(n4cncn4)C3)nc12 (stereo not given),-0.27,17.9,-8.4,6.1,5.74,15.6,17.2,3.35,22.9,-6
CN1CCN(CC2CC2)C(=O)c2cnc(N3CC[C@@H](O)C3)nc21,-3.96,0,-4.48,-3.21,-4.43,3.99,-1.63,-2.63,-7.69,-9.27
CN(c1ccncn1)C1CC2(CCN(C(=O)c3ccsc3)C2)C1 (stereo not given),-2.12,22.7,0.226,3.55,-4.42,17.2,11.8,0,17.5,-21.9
Cc1ccc(-c2nc(CCNC(=O)CCN3CCOC3=O)co2)cc1,-3.11,5.33,5.5,-0.602,8.87,7.72,33.2,6.84,5.13,-8.83
c1ccc(-c2nc(CN3CCOC(Cn4cccn4)C3)no2)cc1 (stereo not given),-2.84,2.67,-2.67,-3.01,4.43,7.38,4.88,5.79,12.8,-6.08
CN1CCOC(CNC(=O)CCCOCCc2ccccc2)C1 (stereo not given),-3.33,17.9,-5.99,9.86,3.28,9.13,19.5,4.31,22.9,-6.94
COc1ccc(C(C)NC(=O)Cn2ccc(=O)n(C)c2=O)cc1OC (stereo not given),-2.49,7.79,11,-2.8,3.48,9.65,17.1,8.82,18.8,-4.91
Cc1cn2c(n1)CCC(NC(=O)c1c[nH]c(C)n1)C2 (stereo not given),-6.87,-10.7,1.48,3.61,0,10.9,17.2,3.68,7.69,-13.6
Cc1ccc(CNC(=O)N2CCN(Cc3ccsc3)CC2)n1C,-3.87,2.67,-1.44,-5.42,-5.76,14.5,15.6,2.63,-17.9,-19.4
CN(C)S(=O)(=O)N1CCN(c2ccnc(N3CCCC3)n2)CC1,-3.6,-2.7,-0.53,3.01,-1.75,8.39,-13.3,3.72,4.88,-0.866
Cc1[nH]c(=O)c(C#N)cc1C(=O)N1C[C@@H](CN2CCCC2)C[C@H](CO)C1,-6.79,-8.11,-1.68,-2.81,3.85,-5.82,21.2,-0.532,-2.44,2.93
COc1ccccc1CC(=O)N1CC[C@@]2(CCCO2)[C@@H](OC)C1,-3.82,4,-4.43,-3.35,-9.29,6.4,14.4,-1.06,5,-24.2
CCN1CCO[C@]2(CCC[C@H]2COCc2csc(C)n2)C1,-5.1,-1.3,11,-0.292,-7.29,3.27,-2.57,3.68,5.13,-0.161
CCN(CC)C1CCN(C(=O)NCc2nncn2CC)CC1,-3.6,13.3,-2.94,3.41,3.55,12,21.2,0.526,7.69,-11.2
Cn1cnc2c1CCN(Cc1ccc(C(=O)N3CCCC3)cc1)C2,-2.26,15.4,-9.12,1.97,4.51,11,9.66,3.35,20.5,-0.499
CN(C)CC(=O)N1CCC2(CCN(Cc3ccccn3)C2=O)C1 (stereo not given),-3.33,-1.3,-3.23,-2.63,-4.45,12.6,-1.64,1.58,7.69,-2.1
CCCn1ccc(C(=O)N2CCOC(c3nc(-c4cccs4)no3)C2)n1 (stereo not given),-2.75,6.67,6.13,-1.18,0,4.76,1.83,5.29,17.5,-17.3
C1CC(CN2CCOCC3(CCN(C4CCOCC4)C3)C2)CCO1 (stereo not given),-5.96,9.09,-7.57,6.13,-6.88,13.7,3.41,6.84,10.3,0.2
O=C1CC(c2cccc(O)c2)c2sc(C(=O)O)c(-c3ccccc3)c2N1 (stereo not given),7.88,-10.8,-0.96,-8.24,-10.1,13,31.3,-9.04,-2.44,-0.195
c1cn2c(n1)CN(CC1CC1)CC(CN1CCOCC1)C2 (stereo not given),-6.5,9.09,6.06,-2.24,-2.43,11,-10.6,17.4,12.8,0.532
CC(NC(=O)N1CCN(CCc2ccccc2)CC1)c1nncn1C (stereo not given),-5.57,5.33,0.0136,3.41,0.444,7.55,13.6,2.63,-20.5,-8.2
O=C1C(NCc2nnc3n2CCCC3)CCN1c1ccccc1 (stereo not given),-2.98,10.3,-1.63,8.17,7.79,-2.99,18.5,3.35,13.2,-2.81
O=C(Cc1cccnc1)N1CCC(OCc2ccccc2)CC1,-7.08,-8.11,3,-2.42,-0.35,13.2,24.2,6.92,19.5,101
COCCc1noc(CN2CCCCC2Cn2cc(C)cn2)n1 (stereo not given),-0.511,-2.56,-0.235,3.85,-1.23,3.84,12.7,-3.35,6.02,-1.31
Cn1cc(CNCC2Cn3nnc(-c4ccccc4)c3CO2)cn1 (stereo not given),-4.8,6.49,9.99,4.97,13,4.68,-2.48,2.63,10.3,19
O=S(=O)(N1CCCC1)N1CCCCC1CCc1ccccc1 (stereo not given),-6.97,0,-0.69,-3.59,-1.05,13,25.4,-3.72,-4.88,-0.676
